Laboratory results taken from PMC7862700, “An all-to-all approach to the identification of sequence-specific readers for epigenetic DNA modifications on cytosine”.

How the values were obtained:
Test in all cases: DAPPL (digital affinity profiling via proximity ligation, sequencing); 10 mM Tris-HCl pH 7.5, 50 mM NaCl, 1 mM DTT, 4% glycerol, room temperature, 30 min; GST-TFs on glutathione beads, 16-mer random dsDNA library, 0.1% formaldehyde crosslink after washing; high values mean tight binding
Settings in all cases: protein: recombinant; tags: N-terminal GST; dsDNA, one strand shown
ERF = target: T1, ERF (Homo sapiens, UniProt P50548 1-548)
T1 sequence: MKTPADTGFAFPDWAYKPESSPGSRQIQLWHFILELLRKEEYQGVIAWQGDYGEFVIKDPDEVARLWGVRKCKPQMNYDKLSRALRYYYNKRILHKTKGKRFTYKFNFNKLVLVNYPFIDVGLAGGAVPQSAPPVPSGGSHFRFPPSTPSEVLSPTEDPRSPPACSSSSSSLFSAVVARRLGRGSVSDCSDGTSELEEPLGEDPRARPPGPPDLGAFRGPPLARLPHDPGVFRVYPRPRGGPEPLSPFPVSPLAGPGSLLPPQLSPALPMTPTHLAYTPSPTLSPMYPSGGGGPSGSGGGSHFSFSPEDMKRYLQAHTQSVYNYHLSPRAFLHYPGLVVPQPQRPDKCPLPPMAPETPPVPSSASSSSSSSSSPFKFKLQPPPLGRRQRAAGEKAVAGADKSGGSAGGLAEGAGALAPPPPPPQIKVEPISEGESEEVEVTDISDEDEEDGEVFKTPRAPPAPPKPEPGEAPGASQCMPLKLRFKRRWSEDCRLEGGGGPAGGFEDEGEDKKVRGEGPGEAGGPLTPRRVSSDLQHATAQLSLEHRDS
Procedure, shortened: (§1)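 After expression in yeast as GST fusions, human transcription factors were bound to glutathione beads, DNA-barcoded and mixed with a tag-only sample. The pools were incubated with 200 nmole of a 16-mer random double-stranded DNA library in Tris/NaCl/DTT/glycerol buffer (30 min, room temperature), washed and crosslinked with 0.1% formaldehyde. Proximity ligation with BsaI/T4 ligase ran for 1 h at 37 °C, before PCR amplification and sequencing on an Illumina NextSeq500. Binding signal is a hexamer's read frequency for a factor divided by its frequency for the tag-only sample.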

ETV3L = target: T2, ETV3L (Homo sapiens, UniProt Q6ZN32 1-361)
T2 sequence: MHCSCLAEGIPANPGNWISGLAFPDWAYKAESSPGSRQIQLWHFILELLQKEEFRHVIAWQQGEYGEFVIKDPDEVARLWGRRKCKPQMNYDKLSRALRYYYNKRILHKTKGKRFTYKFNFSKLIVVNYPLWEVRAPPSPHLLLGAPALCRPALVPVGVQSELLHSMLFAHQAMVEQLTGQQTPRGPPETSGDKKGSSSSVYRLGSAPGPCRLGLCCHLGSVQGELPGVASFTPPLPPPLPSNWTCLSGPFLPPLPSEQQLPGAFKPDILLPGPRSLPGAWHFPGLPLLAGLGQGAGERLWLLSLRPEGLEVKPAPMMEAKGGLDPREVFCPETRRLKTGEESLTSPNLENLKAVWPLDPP
Procedure, shortened: as §1

ETS2 = target: T3, ETS2 (Homo sapiens, UniProt P15036 1-469)
T3 sequence: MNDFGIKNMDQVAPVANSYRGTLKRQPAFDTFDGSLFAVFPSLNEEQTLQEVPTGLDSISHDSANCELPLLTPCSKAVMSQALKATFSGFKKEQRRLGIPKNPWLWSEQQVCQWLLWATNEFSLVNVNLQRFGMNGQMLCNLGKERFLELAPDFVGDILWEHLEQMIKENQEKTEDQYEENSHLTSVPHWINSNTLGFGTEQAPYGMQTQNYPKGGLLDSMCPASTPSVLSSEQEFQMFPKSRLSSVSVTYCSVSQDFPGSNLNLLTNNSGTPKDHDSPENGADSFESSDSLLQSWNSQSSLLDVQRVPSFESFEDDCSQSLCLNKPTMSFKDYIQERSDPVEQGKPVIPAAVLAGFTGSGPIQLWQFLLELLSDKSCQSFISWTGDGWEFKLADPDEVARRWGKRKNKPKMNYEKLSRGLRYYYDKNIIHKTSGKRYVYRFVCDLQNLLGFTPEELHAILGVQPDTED
Procedure, shortened: as §1

SPDEF = target: T4, SPDEF (Homo sapiens, UniProt O95238 1-335)
T4 sequence: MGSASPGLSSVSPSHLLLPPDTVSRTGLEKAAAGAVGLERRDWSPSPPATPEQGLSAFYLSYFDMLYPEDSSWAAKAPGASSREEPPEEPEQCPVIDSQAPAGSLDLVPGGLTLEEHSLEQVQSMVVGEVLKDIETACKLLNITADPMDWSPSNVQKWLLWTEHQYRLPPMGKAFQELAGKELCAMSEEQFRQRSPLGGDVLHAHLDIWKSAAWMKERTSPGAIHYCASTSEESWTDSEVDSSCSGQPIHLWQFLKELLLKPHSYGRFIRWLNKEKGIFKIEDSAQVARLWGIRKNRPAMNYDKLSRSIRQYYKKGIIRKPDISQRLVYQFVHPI
Procedure, shortened: as §1

ETV7 = target: T5, ETV7 (Homo sapiens, UniProt Q9Y603 1-341)
T5 sequence: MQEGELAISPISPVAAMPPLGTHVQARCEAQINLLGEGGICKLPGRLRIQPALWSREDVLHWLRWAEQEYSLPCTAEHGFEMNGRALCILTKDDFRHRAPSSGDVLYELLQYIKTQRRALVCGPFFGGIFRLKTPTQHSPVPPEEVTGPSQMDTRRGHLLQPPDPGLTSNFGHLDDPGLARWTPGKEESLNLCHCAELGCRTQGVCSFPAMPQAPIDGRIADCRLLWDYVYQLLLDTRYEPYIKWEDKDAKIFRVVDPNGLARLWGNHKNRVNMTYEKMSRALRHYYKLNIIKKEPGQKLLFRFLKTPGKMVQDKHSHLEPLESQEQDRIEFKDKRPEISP
Procedure, shortened: as §1

ELF5 = target: T6, ELF5 (Homo sapiens, UniProt Q9UKW6-2 1-255)
T6 sequence: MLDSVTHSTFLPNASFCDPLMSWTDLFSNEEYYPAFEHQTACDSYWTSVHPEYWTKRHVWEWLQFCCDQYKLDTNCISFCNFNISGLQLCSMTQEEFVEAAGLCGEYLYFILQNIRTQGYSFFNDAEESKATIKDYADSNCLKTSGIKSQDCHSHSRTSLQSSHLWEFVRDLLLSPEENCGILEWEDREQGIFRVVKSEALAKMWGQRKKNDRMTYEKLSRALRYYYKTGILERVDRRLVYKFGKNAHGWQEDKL
Procedure, shortened: as §1

ETV3 = target: T7, ETV3 (Homo sapiens, UniProt P41162-2 1-143)
T7 sequence: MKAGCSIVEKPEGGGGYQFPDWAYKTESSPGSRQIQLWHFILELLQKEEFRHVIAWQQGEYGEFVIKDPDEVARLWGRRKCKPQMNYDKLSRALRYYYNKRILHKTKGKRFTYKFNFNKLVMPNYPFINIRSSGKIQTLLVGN
Procedure, shortened: as §1

ETV6 = ETV6 (Homo sapiens, UniProt P41212 1-452)
Procedure, shortened: as §1

ETV6, sequence (P41212 whole entry): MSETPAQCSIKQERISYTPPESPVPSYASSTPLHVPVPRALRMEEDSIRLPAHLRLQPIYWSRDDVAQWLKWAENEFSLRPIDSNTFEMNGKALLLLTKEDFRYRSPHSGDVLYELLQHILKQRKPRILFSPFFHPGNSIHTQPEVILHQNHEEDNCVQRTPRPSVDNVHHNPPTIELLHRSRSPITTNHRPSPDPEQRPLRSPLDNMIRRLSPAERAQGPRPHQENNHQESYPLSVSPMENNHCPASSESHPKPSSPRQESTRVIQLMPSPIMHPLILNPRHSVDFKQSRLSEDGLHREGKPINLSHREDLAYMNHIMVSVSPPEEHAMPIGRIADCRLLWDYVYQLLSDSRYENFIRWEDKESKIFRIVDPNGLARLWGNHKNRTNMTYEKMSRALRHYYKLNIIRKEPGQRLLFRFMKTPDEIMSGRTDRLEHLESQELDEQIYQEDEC

Row | Sequence | binding signal (ERF) | binding signal (ETV3L) | binding signal (ETS2) | binding signal (SPDEF) | binding signal (ETV7) | binding signal (ELF5) | binding signal (ETV3) | binding signal (ETV6)
1 | GAATGT | 1.04 fold enrichment (6-mer frequency, TF over GST control) | 1.1 fold enrichment (6-mer frequency, TF over GST control) | 1.06 fold enrichment (6-mer frequency, TF over GST control) | 1.16 fold enrichment (6-mer frequency, TF over GST control) | 1.13 fold enrichment (6-mer frequency, TF over GST control) | 1.08 fold enrichment (6-mer frequency, TF over GST control) | 1.12 fold enrichment (6-mer frequency, TF over GST control) | 1.03 fold enrichment (6-mer frequency, TF over GST control)
2 | TCTTTA | 1.1 fold enrichment (6-mer frequency, TF over GST control) | 1.4 fold enrichment (6-mer frequency, TF over GST control) | 1.2 fold enrichment (6-mer frequency, TF over GST control) | 1.2 fold enrichment (6-mer frequency, TF over GST control) | 1.25 fold enrichment (6-mer frequency, TF over GST control) | 1.19 fold enrichment (6-mer frequency, TF over GST control) | 1.25 fold enrichment (6-mer frequency, TF over GST control) | 1.22 fold enrichment (6-mer frequency, TF over GST control)
3 | CAATCT | 1.21 fold enrichment (6-mer frequency, TF over GST control) | 1.14 fold enrichment (6-mer frequency, TF over GST control) | 1.18 fold enrichment (6-mer frequency, TF over GST control) | 1.03 fold enrichment (6-mer frequency, TF over GST control) | 1.25 fold enrichment (6-mer frequency, TF over GST control) | 1.16 fold enrichment (6-mer frequency, TF over GST control) | 1.19 fold enrichment (6-mer frequency, TF over GST control) | 1.19 fold enrichment (6-mer frequency, TF over GST control)
4 | GATCCT | 1.3 fold enrichment (6-mer frequency, TF over GST control) | 1.21 fold enrichment (6-mer frequency, TF over GST control) | 1.32 fold enrichment (6-mer frequency, TF over GST control) | 1.84 fold enrichment (6-mer frequency, TF over GST control) | 1.2 fold enrichment (6-mer frequency, TF over GST control) | 1.29 fold enrichment (6-mer frequency, TF over GST control) | 1.25 fold enrichment (6-mer frequency, TF over GST control) | 1.28 fold enrichment (6-mer frequency, TF over GST control)
5 | TTCCCA | 1.24 fold enrichment (6-mer frequency, TF over GST control) | 1.25 fold enrichment (6-mer frequency, TF over GST control) | 1.15 fold enrichment (6-mer frequency, TF over GST control) | 1.25 fold enrichment (6-mer frequency, TF over GST control) | 1.27 fold enrichment (6-mer frequency, TF over GST control) | 1.42 fold enrichment (6-mer frequency, TF over GST control) | 1.25 fold enrichment (6-mer frequency, TF over GST control) | 1.33 fold enrichment (6-mer frequency, TF over GST control)
6 | CTAACT | 1.32 fold enrichment (6-mer frequency, TF over GST control) | 1.19 fold enrichment (6-mer frequency, TF over GST control) | 1.35 fold enrichment (6-mer frequency, TF over GST control) | 1.24 fold enrichment (6-mer frequency, TF over GST control) | 1.29 fold enrichment (6-mer frequency, TF over GST control) | 1.21 fold enrichment (6-mer frequency, TF over GST control) | 1.24 fold enrichment (6-mer frequency, TF over GST control) | 1.29 fold enrichment (6-mer frequency, TF over GST control)
7 | CTTTGG | 1.19 fold enrichment (6-mer frequency, TF over GST control) | 1.18 fold enrichment (6-mer frequency, TF over GST control) | 1.13 fold enrichment (6-mer frequency, TF over GST control) | 1.09 fold enrichment (6-mer frequency, TF over GST control) | 1.26 fold enrichment (6-mer frequency, TF over GST control) | 1.09 fold enrichment (6-mer frequency, TF over GST control) | 1.22 fold enrichment (6-mer frequency, TF over GST control) | 1.14 fold enrichment (6-mer frequency, TF over GST control)
8 | ATGGCC | 1.27 fold enrichment (6-mer frequency, TF over GST control) | 1.32 fold enrichment (6-mer frequency, TF over GST control) | 1.37 fold enrichment (6-mer frequency, TF over GST control) | 1.32 fold enrichment (6-mer frequency, TF over GST control) | 1.44 fold enrichment (6-mer frequency, TF over GST control) | 1.32 fold enrichment (6-mer frequency, TF over GST control) | 1.39 fold enrichment (6-mer frequency, TF over GST control) | 1.34 fold enrichment (6-mer frequency, TF over GST control)
